Measurements reported in PubChem BioAssay.
Activity calls are given as the source filed them. Unless noted, the rule behind the calls is not given here.

Experiments:
[1] = anti-His antibody binders, primary screen, artefact control for SMM control protein annotation, biochemical, small-molecule microarray, 635 nm fluorescence (AID 1128); conditions: anti-His Alexa647 antibody binding, higher = more signal;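 note: score merges feature fluorescence with signal-to-noise for each printed compound spot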
[2] = system: Human papillomavirus type 1a E7 protein (residues 1-88); test: HPV1a E7 small-molecule binders, primary screen, biochemical, small-molecule microarray, residues 1-88, 635 nm (AID 1129); conditions: small-molecule microarray binding, fluorescence 635 nm; higher = more signal
[3] = target: Focal adhesion kinase 1 (Homo sapiens) (UniProt Q05397); test: small-molecule microarray binders of FAK, primary screen, biochemical, 635/667 nm fluorescence, BSA, DTT (AID 1130); conditions: PTK2 binding, 635 nm fluorescence, higher = more signal;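 note: composite of spot emission at 667 nm and signal to noise over triplicate slides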
[4] = system: Fibrinogen (Alexa647-labelled); test: fibrinogen binders on compound microarrays, profiling panel, artefact control for SMM control-protein annotation, biochemical, small-molecule microarray, 635/667 nm fluorescence (AID 1131); conditions: fibrinogen-A647 binding fluorescence, higher = more signal;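 note: z-score merges 667 nm fluorescence with per-spot signal-to-noise over triplicate slides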
[5] = target: Follistatin (Homo sapiens) (UniProt P19883); test: follistatin binders on small-molecule microarrays, primary screen, biochemical, small-molecule microarray, 635/667 nm fluorescence (AID 1132); conditions: FST binding, 635 nm fluorescence, higher = more signal
[6] = target: Fibroblast growth factor 2 (Homo sapiens) (UniProt P09038); test: FGF2 binders on small-molecule microarrays, primary screen, biochemical, small-molecule microarray, 635/667 nm fluorescence (AID 1133); conditions: small-molecule microarray binding, FGF2, fluorescence 635/667; higher = more signal
[7] = mitochondrial membrane potential change in A549 cells, profiling panel, cell-based, JC-1 fluorescence, basal, 24 h, 100 nL (AID 1138); conditions: higher = more signal;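 note: A549 lung adenocarcinoma cells under basal conditions with no added stimulus; test concentration not given here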
Lefty1 = Lefty1 binders on small-molecule microarrays, primary screen, biochemical, small-molecule microarray, 635/667 nm fluorescence (AID 1139); conditions: small-molecule microarray binding, fluorescence 635/667; higher = more signal
[8] = system: wheat germ agglutinin (Triticum aestivum), Alexa647-labelled; test: wheat germ agglutinin binders on compound microarrays, profiling panel, artefact control for SMM control-protein annotation, biochemical, small-molecule microarray, 635/667 nm fluorescence (AID 1140); conditions: WGA-A647 binding, 635 nm fluorescence, higher = more signal;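 note: score merges 667 nm feature emission with signal to noise over triplicate slides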
[9] = target: Luciferin 4-monooxygenase (Photinus pyralis) (UniProt P08659); test: firefly luciferase enzyme inhibitors, primary screen, biochemical, luminescence, purified enzyme, 2006 set (AID 1141); conditions: SteadyGlo luminescence, 30 min, higher = more signal, called active from +8 up or from −8 down;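 note: cell-free assay with purified firefly luciferase at 100 ng per well in PBS; test concentration not given here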
[10] = system: Wnt5a (protein binding on small-molecule microarray); test: Wnt5a binders on small-molecule microarray, primary screen, biophysical, 635/667 nm fluorescence (AID 1142); conditions: 635 nm fluorescence, higher = more signal;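 note: fluorescence read at 667 nm with signal to noise per printed feature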
[11] = cell viability in Huh7 cells, primary screen, cytotoxicity control for HCV replication inhibitor project, CellTiter-Glo luminescence, basal, 48 h (AID 1143); conditions: Huh7 HCV replicon, higher = more signal, called active from +8 up or from −8 down;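 note: Huh7 hepatoma cells carrying a hepatitis C replication reporter with no stimulus; test concentration not given here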
[12] = P. aeruginosa biofilm formation inhibitors, primary screen, PAO1 strain, BacTiter-Glo luminescence, LB-PBS (AID 1144); conditions: 12 h, higher = more signal
[13] = CREB reporter modulators without forskolin, primary screen, cell-based, PC12, CRE-LacZ reporter, unstimulated (AID 1145); conditions: no forskolin, luminescence, 4.5 h, higher = more signal, called active from +8 up or from −8 down
[14] = CREB reporter modulators under forskolin, primary screen, cell-based, PC12, CRE-LacZ reporter, forskolin-stimulated (AID 1146); conditions: luminescence, 4.5 h, higher = more signal, called active from +8 up or from −8 down;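 note: PC12 cells with 6xCRE LacZ reporter stimulated by forskolin 10 µM; beta-galactosidase reporter signal reflecting CREB driven transcription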
[15] = target: Streptavidin (Streptomyces avidinii) (UniProt P22629); test: streptavidin binders on small-molecule microarray, primary screen, artefact control for SMM compound annotation, biophysical, 635/667 nm fluorescence (AID 1147); conditions: streptavidin binding, higher = more signal;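 note: signal reflects streptavidin binding to arrayed compounds as a control protein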
[16] = small-molecule binders of probe aInhba, primary screen, biochemical, small-molecule microarray, 635/667 nm fluorescence (AID 1148); conditions: higher = more signal;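 note: score merges 667nm spot fluorescence with signal-to-noise for antibody binding to printed compounds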
Torsin-1A (Homo sapiens) [17] = target: Torsin-1A (Homo sapiens) (UniProt O14656); test: torsin A binders from cell lysate, primary screen, small-molecule microarray, wild-type, 635/667 nm (AID 1149); conditions: COS7 hTOR1A-WT lysate, 635 nm fluorescence, higher = more signal
Torsin-1A (Homo sapiens) [18] = target: Torsin-1A (Homo sapiens) (UniProt O14656); test: small-molecule binders of mutant TOR1A in lysate, primary screen, cell lysate, small-molecule microarray, COS7 lysate, 635/667 nm fluorescence (AID 1150); conditions: COS7 hTOR1A mutant lysate, 635 nm fluorescence, higher = more signal;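 note: score pools 667 nm emission and signal to noise measuring lysate protein binding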
[19] = system: Sonic hedgehog protein (Shh); test: small-molecule binders of Shh protein, primary screen, biochemical, small-molecule microarray, 635/667 nm fluorescence (AID 1151); conditions: small-molecule microarray binding, 635 nm fluorescence; higher = more signal;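 note: Shh protein binding to compounds spotted on small-molecule microarray slides; score combines spot fluorescence intensity with signal-to-noise across triplicate slides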

Sequence of Focal adhesion kinase 1 (Homo sapiens) (Q05397 whole entry, looked up): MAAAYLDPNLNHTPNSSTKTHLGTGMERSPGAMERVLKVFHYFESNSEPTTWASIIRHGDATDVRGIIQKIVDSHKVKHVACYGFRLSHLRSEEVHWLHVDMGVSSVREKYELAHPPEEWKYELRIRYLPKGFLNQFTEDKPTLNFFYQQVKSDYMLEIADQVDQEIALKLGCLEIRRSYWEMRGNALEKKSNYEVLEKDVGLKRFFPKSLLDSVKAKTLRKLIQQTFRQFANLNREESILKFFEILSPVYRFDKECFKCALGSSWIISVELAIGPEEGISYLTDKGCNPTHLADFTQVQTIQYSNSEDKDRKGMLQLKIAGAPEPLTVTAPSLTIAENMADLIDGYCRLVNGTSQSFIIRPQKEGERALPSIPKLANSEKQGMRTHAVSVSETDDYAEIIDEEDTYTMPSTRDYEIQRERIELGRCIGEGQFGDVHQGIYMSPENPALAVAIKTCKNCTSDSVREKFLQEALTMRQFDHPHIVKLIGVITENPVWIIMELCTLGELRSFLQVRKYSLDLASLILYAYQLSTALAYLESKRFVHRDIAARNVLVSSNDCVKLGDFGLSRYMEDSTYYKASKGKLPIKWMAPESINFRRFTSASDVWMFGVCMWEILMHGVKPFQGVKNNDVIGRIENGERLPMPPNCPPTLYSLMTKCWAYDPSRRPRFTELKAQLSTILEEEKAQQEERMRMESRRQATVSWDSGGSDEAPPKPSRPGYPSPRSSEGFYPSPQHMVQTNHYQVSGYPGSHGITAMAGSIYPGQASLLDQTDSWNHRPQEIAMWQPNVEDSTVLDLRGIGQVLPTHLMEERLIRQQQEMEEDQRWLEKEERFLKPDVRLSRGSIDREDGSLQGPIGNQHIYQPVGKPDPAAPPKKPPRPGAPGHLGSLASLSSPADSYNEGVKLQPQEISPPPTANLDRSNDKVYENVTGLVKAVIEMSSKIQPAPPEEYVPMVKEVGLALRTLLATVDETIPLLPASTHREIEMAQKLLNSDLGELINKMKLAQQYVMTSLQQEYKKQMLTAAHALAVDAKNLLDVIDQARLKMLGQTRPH
Sequence of Fibroblast growth factor 2 (Homo sapiens) (P09038 whole entry, looked up): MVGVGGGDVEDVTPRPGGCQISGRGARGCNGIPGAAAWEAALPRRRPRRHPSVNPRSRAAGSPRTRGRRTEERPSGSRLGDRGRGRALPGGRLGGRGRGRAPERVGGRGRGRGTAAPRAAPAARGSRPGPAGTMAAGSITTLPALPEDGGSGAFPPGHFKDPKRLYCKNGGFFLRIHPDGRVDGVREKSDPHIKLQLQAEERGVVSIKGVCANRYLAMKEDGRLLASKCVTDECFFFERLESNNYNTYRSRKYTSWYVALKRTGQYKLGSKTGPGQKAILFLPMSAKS
Sequence of Follistatin (Homo sapiens) (P19883 whole entry, looked up): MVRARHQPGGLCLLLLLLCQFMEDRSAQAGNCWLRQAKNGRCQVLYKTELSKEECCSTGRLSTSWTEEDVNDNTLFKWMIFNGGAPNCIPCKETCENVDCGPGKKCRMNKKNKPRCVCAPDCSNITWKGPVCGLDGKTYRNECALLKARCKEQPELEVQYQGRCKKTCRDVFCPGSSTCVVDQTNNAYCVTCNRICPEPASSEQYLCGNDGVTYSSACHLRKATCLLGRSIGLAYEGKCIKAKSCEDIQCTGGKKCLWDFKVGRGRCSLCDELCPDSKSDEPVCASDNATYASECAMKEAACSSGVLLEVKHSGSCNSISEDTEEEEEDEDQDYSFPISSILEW
Sequence of Luciferin 4-monooxygenase (Photinus pyralis) (P08659 whole entry, looked up): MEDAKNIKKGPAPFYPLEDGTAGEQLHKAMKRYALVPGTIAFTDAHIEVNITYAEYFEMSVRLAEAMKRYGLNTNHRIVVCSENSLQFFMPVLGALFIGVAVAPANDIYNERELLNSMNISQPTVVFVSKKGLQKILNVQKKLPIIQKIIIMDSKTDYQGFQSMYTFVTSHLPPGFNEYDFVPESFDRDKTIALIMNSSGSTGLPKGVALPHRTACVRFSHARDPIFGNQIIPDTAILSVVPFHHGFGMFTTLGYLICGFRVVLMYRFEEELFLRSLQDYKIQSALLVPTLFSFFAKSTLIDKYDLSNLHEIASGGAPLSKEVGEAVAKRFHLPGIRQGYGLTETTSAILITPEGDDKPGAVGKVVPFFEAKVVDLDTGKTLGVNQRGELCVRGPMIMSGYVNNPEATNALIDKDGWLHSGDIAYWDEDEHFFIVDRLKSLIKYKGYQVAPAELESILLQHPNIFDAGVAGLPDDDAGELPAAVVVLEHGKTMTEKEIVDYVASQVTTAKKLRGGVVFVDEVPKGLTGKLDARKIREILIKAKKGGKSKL
Sequence of Streptavidin (Streptomyces avidinii) (P22629 whole entry, looked up): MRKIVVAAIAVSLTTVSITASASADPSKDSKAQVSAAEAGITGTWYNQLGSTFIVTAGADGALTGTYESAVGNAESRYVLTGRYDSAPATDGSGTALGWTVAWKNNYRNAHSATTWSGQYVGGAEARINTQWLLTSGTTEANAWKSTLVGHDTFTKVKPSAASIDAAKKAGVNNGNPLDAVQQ
Sequence of Torsin-1A (Homo sapiens) (O14656 whole entry, looked up): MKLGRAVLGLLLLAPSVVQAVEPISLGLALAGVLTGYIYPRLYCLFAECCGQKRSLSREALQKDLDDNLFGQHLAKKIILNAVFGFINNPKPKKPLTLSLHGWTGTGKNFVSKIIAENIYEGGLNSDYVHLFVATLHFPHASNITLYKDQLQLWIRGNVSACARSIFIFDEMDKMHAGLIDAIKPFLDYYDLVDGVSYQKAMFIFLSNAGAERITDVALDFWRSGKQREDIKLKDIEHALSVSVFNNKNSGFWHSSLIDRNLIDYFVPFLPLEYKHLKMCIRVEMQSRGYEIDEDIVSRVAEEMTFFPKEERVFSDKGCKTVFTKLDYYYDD

| Structure (SMILES) | composite z-score [1] | composite z-score [2] | composite z-score [3] | composite z-score [4] | composite z-score [5] | composite z-score [6] | z-score [7] | composite z-score (Lefty1) | composite z-score [8] | z-score [9] | composite z-score [10] | z-score [11] | z-score [12] | z-score [13] | z-score [14] | composite z-score [15] | composite z-score [16] | composite z-score (Torsin-1A (Homo sapiens) [17]) | composite z-score (Torsin-1A (Homo sapiens) [18]) | composite z-score [19] |
| --- | --- | --- | --- | --- | --- | --- | --- | --- | --- | --- | --- | --- | --- | --- | --- | --- | --- | --- | --- | --- |
| CCOC(=O)c1ccc(NC(=O)O[C@H]2[C@H](OC(=O)Nc3ccc4c(c3)OCO4)[C@@H](OC(=O)Nc3ccc4c(c3)OCO4)[C@@H](OC)O[C@@H]2CO)cc1 | 2.28 | 1.22 | 0.891 | 0.992 | 1.26 | 1.12 | -1.05 | 0.793 | 1.16 | -7.83 (inactive) | 0.332 | -1.23 (inactive) | 0.164 (inactive) | 0.148 (inactive) | -0.557 (inactive) | 0.398 | 0.38 | 0.164 | 0.676 | 1.73 |
| C[N+](C)(C)CCCC[C@@H]1NC(=O)[C@H]2C[C@@H](C(=O)NCCCCCCN)[C@@H](c3ccc(O)cc3)N2C1=O | 3.15 | 1.13 | 0.145 | 0.973 | 0.835 | 0.299 | 0.792 | -0.046 | 1.17 | -0.932 (inactive) | 0.408 | -0.548 (inactive) | 1.09 (inactive) | -0.528 (inactive) | -1.1 (inactive) | 0.859 | 0.108 | 0.774 | 0.545 | -0.117 |
| CC1=C([C@H](O)CCc2ccccc2)[C@H](CO)[C@@H]2C(=O)N(C)C(=O)[C@@H]2C1 | 0.32 | -0.183 | 0.332 | 0.431 | 0.172 | 0.227 | 1.48 | 0.475 | 0.133 | -1.01 (inactive) | -0.124 | -0.0547 (inactive) | -0.518 (inactive) | -0.321 (inactive) | -0.33 (inactive) | 0.591 | -0.218 | 0.285 | 0.0992 | 0.656 |
| COC(=O)[C@@]1(Cc2ccccc2)[C@H]2c3cc(C(=O)N(C)C)n(Cc4c(CO)[nH]cc(C)c4=O)c3C[C@H]2CN1C(=O)c1ccccc1 | 0.886 | 0.677 | 0.206 | 0.819 | -0.0699 | -0.615 | 0.238 | -0.016 | 1 | 0.379 (inactive) | 0.259 | 0.229 (inactive) | 0.268 (inactive) | -0.568 (inactive) | 0.977 (inactive) | 0.0174 | -0.0963 | 0.376 | 0.478 | -0.842 |
| O=C(NCc1ccccc1)[C@@H]1c2ccccc2C(=O)N(Cc2ccccc2C(F)(F)F)[C@H]1c1ccc(CO)cc1 | -0.782 | 0.334 | 0.0179 | -0.709 | 0.592 | -0.133 | 1.86 | -0.324 | 0.32 | -0.745 (inactive) | -0.405 | -1.55 (inactive) | 0.714 (inactive) | 0.324 (inactive) | -0.0897 (inactive) | -0.752 | -0.201 | -1.55 | 0.0481 | -0.687 |
| Cc1cc(C)c(C(O)C2C=CC3C(=O)NC(=O)C3N2Nc2ccc(Cl)cc2Cl)c(C)c1 (stereo not given) | 1.37 | 1.22 | 0.941 | 0.966 | 1.08 | 0.752 | -0.318 | -0.0986 | 1.19 | -1.43 (inactive) | 0.0976 | -0.943 (inactive) | -0.882 (inactive) | -0.329 (inactive) | -0.496 (inactive) | 1.64 | 0.249 | 0.148 | 0.697 | -0.684 |
| CO[C@]12C=C(Br)[C@@H](C[C@@H]1c1cccc(C)c1)[C@@]1(CO1)C2=O | 0.177 | -0.322 | -0.129 | -0.407 | 0.415 | 0.391 | -0.645 | 0.802 | -0.0489 | 1.02 (inactive) | -0.161 | -0.795 (inactive) | -0.863 (inactive) | 0.223 (inactive) | 5.27 (inactive) | -0.433 | -0.154 | -0.436 | -0.407 | 0.841 |
| CC(C)OC(=O)C=C1C[C@@H](c2ccc(C(F)(F)F)cc2)O[C@@H](c2ccc(C(F)(F)F)cc2)O1 | 0.751 | 1.25 | 1.04 | 0.907 | -0.0691 | -0.46 | -0.0127 | -0.0747 | 1.21 | -0.478 (inactive) | -0.1 | -3.23 (inactive) | -1.17 (inactive) | -0.723 (inactive) | -0.163 (inactive) | -0.208 | -0.157 | 0.827 | 0.483 | -0.831 |
| C=CCC(OC(C)=O)[C@@H]1[C@@H](N(Cc2cc3ccccc3o2)C(=O)Cc2ccc(F)cc2)c2cc(OCCCO)ccc2N1C(=O)c1ccc2ccccc2c1 (stereo not given in full) | -0.232 | -0.835 | -0.167 | -1.03 | 0.722 | -0.143 | 1.08 | 0.777 | 0.181 | -0.514 (inactive) | 0.117 | -0.008 (inactive) | 0.101 (inactive) | 2.6 (inactive) | 0.86 (inactive) | 0.0943 | -0.176 | -0.312 | 0.237 | 0.697 |
| OCCCC1=CC(c2ccc(CN3CCCC3)cc2)N(Cc2sc3ccccc3c2Cl)CC1 (stereo not given) | 2.68 | 1.07 | 0.609 | 0.311 | 1.19 | 1.38 | 2.11 | 0.649 | 0.483 | -1.01 (inactive) | 0.774 | -2.99 (inactive) | 0.00672 (inactive) | 0.96 (inactive) | -0.134 (inactive) | 0.37 | 0.0633 | 0.598 | 0.842 | 1.46 |
